Results: PubChem BioAssay AID1159580 (chemical genetic matrix, 2015)
About 2,000 (36%) of roughly 5,500 compounds were called active. Another 18% or so got no clear call; they are omitted. Rule as the data show it: active = normalized growth mostly below about 0.91 (no sharp cut-off); inconclusive = no clear call, values can overlap the other calls; inactive = mostly above about 0.92. Some of the results follow.

Assay: chemical genetic growth profiling, strain panel (AID 1159580);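 also: tested at 20 µM; growth read once vehicle control cultures reached saturation at 30 °C; 1 = growth at the plate median or of vehicle wells; lower values mean less growth of the strain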
Settings: S. cerevisiae deletion strains, growth OD
[1] = locus YHR030C, strain SLT2, stronger effect = lower value
[2] = locus YHR079C, strain IRE1, stronger effect = lower value
[3] = locus YJL095W, strain BCK1, stronger effect = lower value
[4] = locus YJR066W, strain TOR1, stronger effect = lower value
[5] = locus YLR113W, strain HOG1, stronger effect = lower value
[6] = locus YNL183C, strain NPR1, stronger effect = lower value
[7] = locus YOR231W, strain MKK1, stronger effect = lower value
[8] = locus YPL256C, strain CLN2, stronger effect = lower value

Measured: normalized growth

CC1(C)O[C@@H]2[C@@H](CO[C@@]3(COS(N)(=O)=O)OC(C)(C)O[C@@H]23)O1
inactive: locus YAL021C, strain ccr4, stronger effect = lower value 1.03 | locus YAL026C, strain drs2, stronger effect = lower value 1.03 | locus YAL030W, strain snc1, stronger effect = lower value 1.01 | locus YBL061C, strain skt5, stronger effect = lower value 1.01 | locus YBR009C, strain hhf1, stronger effect = lower value 0.983 | locus YBR023C, strain chs3, stronger effect = lower value 1.02 | locus YBR171W, strain sec66, stronger effect = lower value 1.01 | locus YBR231C, strain swc5, stronger effect = lower value 0.981 | locus YBR279W, strain paf1, stronger effect = lower value 1.02 | locus YCL011C, strain gbp2, stronger effect = lower value 1.01 | locus YCL016C, strain dcc1, stronger effect = lower value 1.04 | locus YCL069W, strain vba3, stronger effect = lower value 1.01 | locus YCR088W, strain abp1, stronger effect = lower value 1.01 | locus YDL005C, strain med2, stronger effect = lower value 1.02 | locus YDL040C, strain nat1, stronger effect = lower value 0.997 | locus YDR001C, strain nth1, stronger effect = lower value 1 | locus YDR069C, strain doa4, stronger effect = lower value 0.994 | locus YDR137W, strain rgp1, stronger effect = lower value 1.08 | locus YDR159W, strain sac3, stronger effect = lower value 0.94 | locus YDR195W, strain ref2 0.987 | locus YDR297W, strain sur2, stronger effect = lower value 0.992 | locus YDR334W, strain swr1, stronger effect = lower value 1.02 | locus YDR335W, strain msn5, stronger effect = lower value 1.02 | locus YDR392W, strain spt3, stronger effect = lower value 1.01 | locus YEL003W, strain gim4, stronger effect = lower value 0.99 | locus YEL037C, strain rad23, stronger effect = lower value 1 | locus YEL061C, strain CIN8 (second series), stronger effect = lower value 1 | locus YER015W, strain faa2, stronger effect = lower value 1.01 | locus YER016W, strain bim1, stronger effect = lower value 1.04 | locus YER111C, strain swi4, stronger effect = lower value 1.02 | locus YER155C, strain BEM2 (second series), stronger effect = lower value 1.02 | locus YFR010W, strain ubp6, stronger effect = lower value 0.983 | locus YGL167C, strain pmr1, stronger effect = lower value 1.01 | locus YGL173C, strain kem1, stronger effect = lower value 0.998 | locus YGL227W, strain vid30, stronger effect = lower value 1.01 | locus YGL240W, strain doc1, stronger effect = lower value 0.991 | locus YGL253W, strain hxk2, stronger effect = lower value 1 | locus YHR013C, strain ard1, stronger effect = lower value 1.07 | locus YHR027C, strain rpn1, stronger effect = lower value 1.01 | [1] 0.98 | [2] 0.965 | locus YHR142W, strain chs7, stronger effect = lower value 1.02 | locus YJL092W, strain hpr5, stronger effect = lower value 1.01 | locus YJL095W, strain BCK1 (second series), stronger effect = lower value 1.01 | [3] 0.974 | locus YJL115W, strain asf1, stronger effect = lower value 1.01 | locus YJL129C, strain trk1, stronger effect = lower value 1.01 | locus YJL154C, strain vps35, stronger effect = lower value 1 | locus YJL164C, strain tpk1, stronger effect = lower value 0.988 | locus YJL166W, strain qcr8, stronger effect = lower value 0.985 | locus YJL187C, strain SWE1, stronger effect = lower value 0.992 | [4] 0.942 | locus YKL160W, strain elf1, stronger effect = lower value 1.05 | locus YKR026C, strain gcn3, stronger effect = lower value 1 | locus YKR091W, strain srl3, stronger effect = lower value 0.999 | locus YLL001W, strain dnm1, stronger effect = lower value 0.987 | locus YLL026W, stronger effect = lower value 1 | locus YLL041C, strain sdh2, stronger effect = lower value 0.991 | locus YLR027C, strain aat2, stronger effect = lower value 1.01 | [5] 0.964 | locus YLR221C, strain rsa3, stronger effect = lower value 0.992 | locus YLR258W, strain gsy2, stronger effect = lower value 1.02 | locus YLR262C, strain YPT6 (second series), stronger effect = lower value 1.01 | locus YLR320W, strain mms22, stronger effect = lower value 0.956 | locus YLR342W, strain FKS1, stronger effect = lower value 1.03 | locus YLR357W, strain rsc2, stronger effect = lower value 1 | locus YLR370C, strain arc18, stronger effect = lower value 1.01 | locus YLR384C, strain iki3, stronger effect = lower value 1.03 | locus YML120C, strain ndi1, stronger effect = lower value 0.999 | locus YMR058W, strain fet3, stronger effect = lower value 1.01 | locus YMR125W, strain sto1, stronger effect = lower value 1 | locus YMR129W, stronger effect = lower value 1 | locus YMR205C, strain PFK2, stronger effect = lower value 0.981 | locus YMR231W, strain pep5, stronger effect = lower value 1 | locus YNL071W, strain lat1, stronger effect = lower value 1.01 | [6] 0.902 | locus YNL209W, strain ssb2, stronger effect = lower value 1.01 | locus YNL248C, strain rpa49, stronger effect = lower value 1.03 | locus YNL322C, strain KRE1 (second series), stronger effect = lower value 1.01 | locus YNR049C, strain mso1, stronger effect = lower value 0.99 | locus YOR001W, strain rrp6, stronger effect = lower value 0.965 | locus YOR070C, strain gyp1, stronger effect = lower value 1.01 | locus YOR080W, strain dia2, stronger effect = lower value 1.02 | locus YOR083W, strain WHI5, stronger effect = lower value 0.996 | locus YOR106W, strain vam3, stronger effect = lower value 1.04 | [7] 0.977 | locus YOR265W, strain rbl2, stronger effect = lower value 1 | locus YOR270C, strain vph1, stronger effect = lower value 1.06 | locus YOR290C, strain snf2, stronger effect = lower value 1.06 | locus YPL051W, strain arl3, stronger effect = lower value 1.07 | locus YPL078C, strain atp4, stronger effect = lower value 1.04 | locus YPL106C, strain sse1, stronger effect = lower value 1.07 | locus YPL240C, strain hsp82, stronger effect = lower value 1.01 | [8] 0.95

CC(=O)C(Sc1nc2ccccc2s1)C(C)=O
active: locus YER123W, strain YCK3, stronger effect = lower value 0.595 | locus YGR092W, strain DBF2, stronger effect = lower value 0.343 | [1] 0.63 | locus YJL157C, strain FAR1, stronger effect = lower value 0.68 | locus YKL067W, strain YNK1, stronger effect = lower value 0.694 | [5] 0.591 | locus YNL006W, strain LST8, stronger effect = lower value 0.901 | [6] 0.561 | [8] 0.6
inactive: locus YAR019C, strain CDC15, stronger effect = lower value 0.896 | locus YBL105C, strain PKC1, stronger effect = lower value 0.919 | locus YBR135W, strain CKS1, stronger effect = lower value 0.915 | locus YBR136W, strain MEC1, stronger effect = lower value 0.923 | locus YBR160W, strain CDC28, stronger effect = lower value 0.909 | locus YDL017W, strain CDC7, stronger effect = lower value 0.919 | locus YDL028C, strain MPS1, stronger effect = lower value 0.906 | locus YDL101C, strain DUN1, stronger effect = lower value 0.979 | locus YDL108W, strain KIN28, stronger effect = lower value 0.93 | locus YDL132W, strain cdc53, stronger effect = lower value 0.91 | locus YDL214C, strain PRR2, stronger effect = lower value 0.713 | locus YDR052C, strain DBF4, stronger effect = lower value 0.916 | locus YDR054C, strain cdc34, stronger effect = lower value 0.906 | locus YDR226W, strain ADK1, stronger effect = lower value 0.937 | locus YDR477W, strain SNF1, stronger effect = lower value 0.778 | locus YER133W, strain GLC7, stronger effect = lower value 0.812 | locus YFL009W, strain cdc4, stronger effect = lower value 0.892 | locus YFL029C, strain CAK1, stronger effect = lower value 0.9 | locus YFR003C, strain YPI1, stronger effect = lower value 0.926 | locus YFR019W, strain FAB1, stronger effect = lower value 0.836 | locus YFR028C, strain CDC14, stronger effect = lower value 0.922 | locus YGR040W, strain KSS1, stronger effect = lower value 0.798 | locus YGR052W, strain FMP48, stronger effect = lower value 0.667 | [2] 0.547 | locus YHR082C, strain KSP1, stronger effect = lower value 0.785 | locus YHR205W, strain SCH9, stronger effect = lower value 0.948 | locus YIL147C, strain SLN1, stronger effect = lower value 0.921 | [3] 0.521 | locus YJL128C, strain PBS2, stronger effect = lower value 0.918 | locus YJR016C, strain ILV3, stronger effect = lower value 0.916 | locus YJR066W, strain TOR1 (second series), stronger effect = lower value 0.795 | [4] 0.682 | locus YKL048C, strain ELM1, stronger effect = lower value 0.929 | locus YKL101W, strain HSL1, stronger effect = lower value 0.866 | locus YKL193C, strain SDS22, stronger effect = lower value 0.907 | locus YKL203C, strain TOR2, stronger effect = lower value 0.879 | locus YLR133W, strain CKI1, stronger effect = lower value 0.765 | locus YLR403W, strain SFP1, stronger effect = lower value 0.764 | locus YML070W, strain DAK1, stronger effect = lower value 0.699 | locus YMR001C, strain CDC5, stronger effect = lower value 0.91 | locus YMR205C, strain PFK2 (second series), stronger effect = lower value 0.749 | locus YMR277W, strain FCP1, stronger effect = lower value 0.892 | locus YNL020C, strain ARK1, stronger effect = lower value 0.739 | locus YNL161W, strain CBK1, stronger effect = lower value 0.906 | locus YNL207W, strain RIO2, stronger effect = lower value 0.937 | locus YNL222W, strain SSU72, stronger effect = lower value 0.907 | locus YNL307C, strain MCK1 (second series), stronger effect = lower value 0.807 | locus YOL078W, strain AVO1, stronger effect = lower value 0.908 | locus YOL136C, strain PFK27, stronger effect = lower value 0.694 | locus YOR061W, strain CKA2, stronger effect = lower value 0.752 | locus YOR119C, strain RIO1, stronger effect = lower value 0.827 | [7] 0.591 | locus YOR329C, strain SCD5, stronger effect = lower value 0.925 | locus YPL031C, strain PHO85, stronger effect = lower value 0.729 | locus YPL153C, strain RAD53, stronger effect = lower value 0.734 | locus YPL204W, strain HRR25, stronger effect = lower value 0.757 | locus YPL209C, strain IPL1, stronger effect = lower value 0.914 | locus YPR025C, strain CCL1, stronger effect = lower value 0.916 | locus YPR106W, strain ISR1, stronger effect = lower value 0.945 | locus YPR111W, strain DBF20, stronger effect = lower value 0.946 | strain NNK1, stronger effect = lower value 0.948 | strain TSCII, stronger effect = lower value 0.891
